High-throughput results: PubChem BioAssay, The Scripps Research Institute Molecular Screening Center
An excerpt weighted towards active compounds, which were near 5.7% of everything screened.
ssDAF-12 act = S. stercoralis DAF-12 nuclear receptor activators, primary screen, cell-based, luminescence, HEK293, GRIP1 co-expression, lit1-tk-luc. Nuclear hormone receptor DAF-12 (Strongyloides stercoralis). AID 652126, 2013. HEK293 ssDAF-12/GRIP1 lit1-tk-luc reporter; % of 3 µM dafachronic acid response. activation, % at 6.8 µM. hit rate 1% among 370,000;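 active = activation above the mean over all tested compounds plus 3 SD, cut at about 0.9% in these data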;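 note: 0% = DMSO-only wells and 100% = 3 µM delta7-dafachronic acid wells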
AHR activator = AHR activators, primary screen, cell-based, luminescence, luciferase reporter, human | Aryl hydrocarbon receptor (Homo sapiens), P35869 | AHR-responsive luciferase reporter cells | activation, % at 5 µM | hit rate 2.5% among 320,000 | AID 2796, 2010; in the data active = activation above about 47%;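 note: 0% = vehicle wells and 100% = reference agonist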
Target sequence (P35869 whole entry, looked up): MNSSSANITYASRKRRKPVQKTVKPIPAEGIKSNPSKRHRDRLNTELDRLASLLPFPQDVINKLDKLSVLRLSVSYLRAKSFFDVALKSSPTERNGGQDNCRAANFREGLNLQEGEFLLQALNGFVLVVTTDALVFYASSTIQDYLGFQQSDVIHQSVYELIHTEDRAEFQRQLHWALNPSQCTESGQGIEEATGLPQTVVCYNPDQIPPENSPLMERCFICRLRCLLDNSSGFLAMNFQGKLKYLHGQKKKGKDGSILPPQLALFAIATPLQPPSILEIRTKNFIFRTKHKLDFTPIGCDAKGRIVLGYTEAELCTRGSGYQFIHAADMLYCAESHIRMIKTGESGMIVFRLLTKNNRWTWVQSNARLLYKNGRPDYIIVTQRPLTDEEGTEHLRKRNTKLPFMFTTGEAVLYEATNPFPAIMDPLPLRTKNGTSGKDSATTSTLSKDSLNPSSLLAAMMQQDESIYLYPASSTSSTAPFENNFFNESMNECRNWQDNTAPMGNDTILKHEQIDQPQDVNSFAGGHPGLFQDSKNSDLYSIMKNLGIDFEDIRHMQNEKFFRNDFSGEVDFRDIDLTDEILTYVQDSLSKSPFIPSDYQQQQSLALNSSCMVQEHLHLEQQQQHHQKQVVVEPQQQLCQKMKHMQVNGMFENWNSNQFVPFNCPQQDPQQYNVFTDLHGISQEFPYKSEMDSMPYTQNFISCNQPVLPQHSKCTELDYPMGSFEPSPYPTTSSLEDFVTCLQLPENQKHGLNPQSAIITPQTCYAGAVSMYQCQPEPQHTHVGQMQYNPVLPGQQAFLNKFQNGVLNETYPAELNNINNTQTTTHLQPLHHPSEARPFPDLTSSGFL
DAX1 inh-1 = DAX1 (NR0B1) inhibitors on StAR promoter, primary screen, cell-based, luminescence, SF-1 (NR5A1), full-length DAX-1 | AID 652010, 2013 | hit rate 1.1% among 370,000 | HEK293T StAR-luciferase reporter, SF-1/DAX-1 repression relief | inhibition, % at 6.8 µM;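 active = inhibition above the mean over all tested compounds plus 3 SD, cut at about 3.6% in these data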;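 note: 0% = DAX-1 cells with DMSO and 100% = cells lacking DAX-1 with DMSO; higher inhibition means more luminescence from relief of DAX-1 repression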
hgDAF12 agonist = H. glycines DAF-12 receptor agonists, primary screen, cell-based, luminescence, HEK293, GAL4 fusion, UAS-luciferase; hit rate 1.8% among 370,000; Nuclear hormone receptor DAF-12 (Heterodera glycines), GAL4 fusion; activation, % at 6.8 µM; AID 687014, 2013; HEK293 GAL4-hgDAF12 UAS-luciferase reporter, agonist luminescence; normalized to butyrate control;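 active = activation above a cutoff set at the mean of all screened compounds plus 3 SD, cut at about 10% in these data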;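 note: 0% = DMSO wells and 100% = sodium butyrate wells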
DAX1 inh-2 = DAX1 (NR0B1) inhibitors, primary screen, cell-based, HEK293, Gal4-DAX1, luciferase luminescence. Nuclear receptor subfamily 0 group B member 1 (Homo sapiens), P51843. HEK293 Gal4-DAX1 luciferase reporter. inhibition, % at 6.75 µM. hit rate 0.99% among 340,000;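 active = inhibition above the mean over all tested compounds plus 3 SD, cut at about 4.2% in these data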;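 note: 0% = DAX1-transfected cells with DMSO and 100% = empty-vector control cells with DMSO; inhibition shows as a rise in luminescence from relieved DAX1 repression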
hcDAF12 agonist = H. contortus DAF-12 nuclear receptor activators, primary screen, cell-based, luminescence, HEK293, lit1-tk-luc reporter | HEK293 hcDAF-12 lit1-tk-luc reporter; 0% DMSO, 100% Δ7-dafachronic acid | activation, % at 6.8 µM | hit rate 1.4% among 370,000 | AID 652067, 2013;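 active = activation above the mean of all tested compounds plus 3 SD, cut at about 5.5% in these data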;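 note: 100% = response to 3 µM Δ7-dafachronic acid high control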
LXRb hcDAF ctr = LXR agonists, Gal4 luciferase reporter, confirmation, counter-screen for hcDAF-12 agonist project, cell-based, luminescence, HEK293, H. contortus campaign; shares compounds with hcDAF12 agonist; HEK293 Gal4-LXR tk-luc reporter, 24 h; normalized: DMSO 0%, positive control 100%; activation, % at 6.8 µM; 3,400 tested, under 10 active;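 active = mean percent activation of the reporter above a cutoff set as the average over tested compounds plus their standard deviation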
hcDAF12 conf = H. contortus DAF-12 receptor agonists, confirmation, cell-based, luminescence, HEK293, lit1-tk-luc, triplicate | shares compounds with hcDAF12 agonist | HEK293 hcDAF-12 lit1-tk-luc reporter; % of Δ7-dafachronic acid response | activation, % at 6.8 µM | hit rate 61% among 3,400 | AID 743032, 2013;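 active = mean activation across triplicate tests above the threshold derived from the earlier primary screen, cut at about 5.5% in these data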;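 note: 0% = DMSO only wells and 100% = 3 µM Δ7-dafachronic acid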
Numbers without * were called inactive; · = no result given.

SMILES	ssDAF-12 act	AHR activator	DAX1 inh-1	hgDAF12 agonist	DAX1 inh-2	hcDAF12 agonist	LXRb hcDAF ctr	hcDAF12 conf
Nc1ccccc1N=Nc1ccccc1N	0.6	26.0	1.1	9.7	1.0	6.7*	1.1	9.2*
CN(C(=O)c1ccc(NC(=O)Cc2ccc(NC(=O)C3CCCN(C(=O)C4CCCC4)C3)cc2)cc1)C1CC1 (configuration not stated)	-1.8	-1.2	-0.8	-0.8	-0.5	-1.7	·	·
O=C1C=C(Nc2ccc(O)cc2)C(=O)c2ccccc21	0.9	33.1	-1.5	7.2	0.4	8.8*	0.8	6.6*
C/C(=N\Nc1nc(N)cc(Cl)n1)c1cccc([N+](=O)[O-])c1	-1.2	18.2	-0.7	1.6	1.2	-1.2	·	·
O=C(Nc1ccccc1Cl)c1csc(-c2cccnc2)n1	2.8*	48.2*	0.0	9.0	5.0*	7.6*	0.2	6.7*
COc1ccc2nc3sc(C(=O)NCCCN4CCc5ccccc5C4)cc3cc2c1	0.8	40.3	1.6	4.5	-0.8	8.0*	0.1	6.8*
CCC(=O)Nc1ccc(C2=Nn3c(nnc3C(C)C)SC2)cc1	-1.7	2.7	-0.3	-2.0	0.1	-1.1	·	·
C(=C\c1ccc2ccccc2n1)/c1ccccc1	1.3*	41.4	2.3	5.7	-2.4	13.6*	0.9	13.0*
Cc1csc(SC(C)C(=O)Nc2ccc3c(c2)OCCO3)n1 (configuration not stated)	-0.9	5.5	0.7	7.3	1.0	0.5	·	·
Cc1cccc(C)c1Nc1nnc(SCc2nc3ccccc3s2)s1	0.9*	17.9	2.1	13.1*	0.3	11.5*	0.8	11.3*
CCOC(=O)Cc1csc(NC(=S)NC(=O)c2ccccc2)n1	-1.9	-13.5	-0.1	3.3	0.6	-3.3	·	·
Cc1ccc(NC(=O)CCC(=O)NNC(=O)CCc2ccccc2)c(C)c1	-0.4	5.6	0.4	-2.5	-0.8	3.4	·	·
O=C(CCCOc1ccccc1)N1CCN(c2ccccn2)CC1	-0.5	21.6	2.4	8.0	0.8	10.4*	1.1	6.4*
Cc1cccnc1NC(=O)c1ccc(Br)o1	-0.7	-0.2	1.8	-0.6	0.0	0.0	·	·
CCC(C)(C)C1CCC2(CC1)NC(=O)N(CC(=O)NCCc1c[nH]c3ccccc13)C2=O (configuration not stated)	0.4	16.3	-0.2	5.2	0.8	6.8*	-0.2	2.8
O=c1oc2ccccc2c(Nc2cc3ccccc3cc2O)c1[N+](=O)[O-]	1.0*	62.7*	-1.5	17.1*	-2.7	8.3*	1.1	14.3*
Cc1csc(NC(=O)c2ccccc2[N+](=O)[O-])n1	0.8	2.0	0.5	-1.6	-0.8	-0.7	·	·
CN(C)C(=O)Cn1cc(S(=O)(=O)Cc2ccccc2)c2ccccc21	-0.6	5.9	0.1	1.3	-0.3	6.6*	0.0	2.6
C=C(C)C(=O)N1CC2(CC(c3cccc(NC(=O)COc4ccc(Cl)cc4)c3)=NO2)C[C@@H]1C(N)=O (some centres not stated)	-1.3	-1.2	-0.4	-2.9	1.1	-1.4	·	·
COCC1CCN(C(=O)C2CCC(=O)N(C3CCCC3)C2)CC1 (configuration not stated)	0.1	-1.2	0.3	4.2	-0.1	4.1	·	·
O=C1C(Cl)=C(N2CCCCCC2)C(=O)N1c1ccc(Cl)cc1	0.4	0.2	-0.9	-0.8	0.3	-1.0	·	·
CCn1c(C)c(/C=N/Nc2nc3ccccc3s2)c2ccccc21	0.3	44.1	0.9	10.8*	-0.8	11.6*	0.3	3.7
O=C(c1ccccc1)c1cc2ccccc2oc1=O	0.2	49.0*	0.8	2.6	0.0	6.9*	0.1	4.7
c1ccc2nc(-c3nc4ccccc4[nH]3)ccc2c1	1.1*	7.8	1.4	12.9*	-4.2	20.7*	1.5	21.2*
COc1ccc(NC(=O)COC(=O)COc2cccc3c2OC(C)(C)C3)cc1	-0.9	-0.9	0.6	-3.3	0.6	-1.3	·	·
SMILES	ssDAF-12 act	AHR activator	DAX1 inh-1	hgDAF12 agonist	DAX1 inh-2	hcDAF12 agonist	LXRb hcDAF ctr	hcDAF12 conf
Cc1ccc(-c2cc3nc(C)cc(NCc4ccco4)n3n2)cc1	2.4*	16.9	3.0	9.0	1.7	8.5*	0.9	6.2*
O=C1c2cccc3c(N4CCOCC4)c([N+](=O)[O-])cc(c23)C(=O)N1c1cccc2ccccc12	-1.1	7.3	0.4	-0.2	0.5	6.8*	-0.4	-0.7
CC(C)N=C1NN=C(c2cccs2)CS1	1.4*	17.2	2.5	12.4*	1.8	8.6*	0.8	11.4*
CC(=O)c1cccc(NC(=O)C(C)OC(=O)c2ccc3ncsc3c2)c1 (configuration not stated)	-0.7	0.6	0.4	1.1	-0.5	-2.2	·	·
COc1cccc(C=NNc2nc3ccccc3s2)c1OC	0.4	·	3.6*	12.9*	6.8*	7.6*	1.2	3.5
O=C(COC(=O)c1cccc(S(=O)(=O)N2CCc3ccccc32)c1)Nc1ncc(Cl)cc1Cl	-0.6	17.5	0.5	-0.1	-1.2	6.8*	-0.2	3.0
O/C(=C\c1nc2ccccc2[nH]1)c1cccs1	1.0*	35.6	1.2	11.8*	1.4	8.5*	0.5	8.1*
CSc1cccc(NC(=O)c2cccc3cccnc23)c1	2.3*	47.0	0.7	10.6*	1.5	11.9*	0.6	8.5*
O=C(c1cc(-c2ccc(Br)cc2)on1)N1CCOCC1	0.4	-4.5	2.9	12.6*	-0.5	7.2*	1.4	4.9
COc1cc(C(=O)Nc2cc(OC)c(OC)c(OC)c2)ccc1OCc1c(C)noc1C	-1.5	-0.6	-0.5	-0.9	-0.5	-2.5	·	·
O=C(CCCc1c[nH]c2ccccc12)NCc1cccs1	-1.4	-0.4	-1.7	-1.7	-0.4	-1.6	·	·
